This is an account of results in PubChem BioAssay (NCATS).

The test system of experiment [1] is CRL-7250. Kind of experiment: Cytotoxic Profiling of Annotated Libraries Using Quantitative High-Throughput Screening (AID 1296008). For max response: % is set by controls: 0 for no effect and ±100 for the full control effect. Note: nearly all actives have a fitted effect of over 60% in size. Note: potency is the fitted concentration of half-maximal effect. Particulars: Five cell lines viability, CellTiter-Glo ATP luminescence, 48-72 h; max response: stronger effect = lower value. A digest of the protocol:
(§1)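 Cytotoxicity was measured as CellTiter-Glo ATP luminescence, read after 10 min at room temperature. Compound treatment of the cells lasted 48 or 72 hr at 37 degrees Celsius in a qHTS format.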

The subject of experiment [2] is HEK293. The description is as above. Particulars: Five cell lines viability, CellTiter-Glo ATP luminescence, 48-72 h; max response: stronger effect = lower value. In a few lines: as §1
On the technique in general: In ATP-based viability assays light output follows the ATP content of the culture.

Experiment [3] has as its system HaCat. The description is as above. Conditions: Five cell lines viability, CellTiter-Glo ATP luminescence, 48-72 h; max response: stronger effect = lower value. A digest of the protocol: as §1
Experiment [4] deals with KB-3-1. The description is as above. Conditions: Five cell lines viability, CellTiter-Glo ATP luminescence, 48-72 h; max response: stronger effect = lower value. In a few lines: as §1
Experiment [5] concerns NIH3T3. The experiment is described as above. Conditions: Five cell lines viability, CellTiter-Glo ATP luminescence, 48-72 h; max response: stronger effect = lower value. In a few lines: as §1
The test system of experiment [6] is HACAT. Kind of experiment: qHTS assay to identify novel small-molecules to repurpose for Merkel cell carcinoma treatment (AID 1296009). Note: nearly all actives have a fitted effect of over 60% in size. Conditions: MCC and control cell lines, CellTiter-Glo viability, 72 h; at 44.8 µM (top of the series) unless noted. A digest of the protocol:
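After compound transfer in DMSO, plates were kept 72 hr at 37 degree celsius. Luminescent ATP signal from CellTiter-Glo served as viability measure, normalized against DMSO and no-cell controls.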
In general terms: In qHTS, concentration-response curves come from the screen itself.

In experiment [7] the test system is C33A. Kind of experiment: Primary qHTS to identify gynecologic anti-cancer compounds using libraries of approved drugs and bioactive compounds (AID 1345084). Note: % is set by controls: 0 for no effect and ±100 for the full control effect; nearly all actives have a fitted effect of over 55% in size. Conditions: Gynecologic cancer cell panel viability, ATPlite luminescence, 48 h; series mostly up to 57.5 µM. A digest of the protocol: (§2)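 Luminescence from the ATPlite ATP-monitoring reagent indicates viable cell number; lower signal means cytotoxicity. Cells received compound 16 h after seeding and were exposed for 48 h across five concentrations.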

Experiment [8] deals with CAOV3. The description is as above. Particulars: Gynecologic cancer cell panel viability, ATPlite luminescence, 48 h; series mostly up to 57.5 µM. A digest of the protocol: as §2
Experiment [9] deals with CASKI. Described as above. Conditions: Gynecologic cancer cell panel viability, ATPlite luminescence, 48 h; series mostly up to 57.5 µM. A digest of the protocol: as §2
Experiment [10] deals with Es-2. Described as above. Conditions: Gynecologic cancer cell panel viability, ATPlite luminescence, 48 h; series mostly up to 57.5 µM. In a few lines: as §2
For experiment [11], the system named is HeLa. The experiment is described as above. Particulars: Gynecologic cancer cell panel viability, ATPlite luminescence, 48 h; series mostly up to 57.5 µM. In a few lines:
as §2

For experiment [12], the system named is Hek293T. Described as above. Particulars: Gynecologic cancer cell panel viability, ATPlite luminescence, 48 h, control line for the selectivity index; series mostly up to 57.5 µM. In a few lines: as §2
Experiment [13] relates to JEG-3. The experiment is described as above. Particulars: Gynecologic cancer cell panel viability, ATPlite luminescence, 48 h; series mostly up to 57.5 µM. In a few lines:
as §2

For experiment [14], the system named is OV90. Described as above. Particulars: Gynecologic cancer cell panel viability, ATPlite luminescence, 48 h; series mostly up to 57.5 µM. In a few lines:
as §2

Results filed as inconclusive are left out. A number with no mark means an inactive call. Activity calls are given as the source filed them. Calls come from the whole dose curve; as a rule, active = well fitted curve in the direction sought with a large enough effect; inconclusive = small, poorly fitted or top-dose-only effect, or another doubt; inactive = no such curve, though single readings can be large; an effect the other way counts as inactive or inconclusive.

Consider `O=C(/C=C/c1ccccc1)OC[C@H]1O[C@@H](OC(=O)c2cc(O)c(O)c(O)c2)[C@H](O)[C@@H](O)[C@@H]1O`, for which the outcome in [1], in experiment [3] and in [9] was inactive. The results for the max response in experiment [2], in experiment [4] and in [5] were 4.27%, 6.66% and 3.75%, respectively. Moreover, in experiment [6], the outcome is “inactive [at 17.4 µM]”. Moreover, the Potency entry in experiment [7], in [8], in experiment [10], in experiment [11], in experiment [12] and in experiment [13] was “inactive” throughout. The Potency result in experiment [14] was “inactive”.
Take `CC(O)C1CCC2C3CCC4CC(OC5OC(C(=O)O)C(O)C(O)C5O)CCC4(C)C3CCC12C` (centres undefined): the max response was -11.7% in experiment [1], -10.1% in experiment [2], -9.6% in [4] and -3.21% in experiment [5]. The call in [3], in experiment [6] and in [9] was inactive. The Potency result in [7], in experiment [8], in experiment [10], in experiment [11], in [12] and in experiment [13] was “inactive” each time. Moreover, the Potency entry in experiment [14] was “inactive”.
As for `O=C(N[C@@H]1CC[C@@H](c2cccc(F)c2F)CN(CC(F)(F)F)C1=O)N1CCC(n2c(=O)[nH]c3ncccc32)CC1`, the max response in experiment [1] was -4.99%; in experiment [5], -12.6%. Further, the Potency in experiment [2] is 16.4 µM (active). In addition, the molecule was classed as inactive in experiment [3], in experiment [4], in experiment [6] and in experiment [9]. Moreover, the Potency entry in experiment [7], in experiment [8], in [10], in experiment [11], in [12] and in [13] was “inactive” throughout. Further, the Potency entry in experiment [14] is “inactive”.
On to `CC1CCC2C(C)(C)C(O)C(O)CC2(C)C12Cc1c(O)cc(CO)c(C=O)c1O2` (centres undefined), for which the max response in experiment [1] was 1.89%; in [2], -2.44%; in [4] it was 2.63%; in experiment [5] it was 0.788%. In addition, the molecule was classed as inactive in experiment [3] and in experiment [9]. In addition, in experiment [6], the outcome is “inactive [at 17.4 µM]”. Moreover, the Potency entry in experiment [7], in experiment [8], in experiment [10], in experiment [11], in experiment [12] and in experiment [13] was “inactive” in each case. Besides, in experiment [14], the Potency result was “inactive”.
Regarding `COc1cccc(C(=O)NCCNc2nc3cc(C)cc(C)c3cc2C#N)c1`, the max response in [1] was -1.46%; in experiment [2] it was -19%; in experiment [4], 5.87%; in experiment [5], -4.31%. For the same molecule, the molecule was classed as inactive in [3], in experiment [6] and in experiment [9]. Besides, the Potency result in [7], in experiment [8], in [10], in [11], in experiment [12] and in experiment [13] was “inactive” in each case. Also, the Potency entry in [14] was “inactive”.
In the case of `COc1cc(C(O)C2COC(c3ccc(OC4OC(CO)C(O)C(O)C4O)c(OC)c3)C2CO)ccc1O` (centres undefined), the max response is -6.83% in experiment [1], -1.12% in [2], 8.83% in experiment [4] and -19.8% in experiment [5]. Also, the outcome in experiment [3] and in experiment [9] was inactive. Besides, the outcome in [6] was “inactive [at 17.4 µM]”. In addition, the Potency result in experiment [7], in experiment [8], in experiment [10], in experiment [11], in experiment [12] and in [13] was “inactive” each time. For the same molecule, in experiment [14], the Potency entry is “inactive”.
`Cc1noc2c1-c1ccccc1C(c1ccc(Cl)cc1)=N[C@H]2CC(N)=O`: the values for the max response in experiment [1], in experiment [2] and in experiment [5] were 1.75%, -4.39% and -0.413%, respectively. Besides, the call in experiment [3], in experiment [4], in [6] and in experiment [9] was inactive. For the same molecule, the Potency entry in experiment [7], in experiment [8], in experiment [10], in experiment [11], in experiment [12] and in [13] was “inactive” each time. The Potency result in experiment [14] was “inactive”.
Consider `COC(=O)C1=CO[C@@H](O[C@@H]2O[C@H](CO)[C@@H](O)[C@H](O)[C@H]2O)[C@H]2[C@@H]1C=C[C@]21C=C([C@H](C)OC(=O)/C=C/c2ccc(O[C@@H]3O[C@H](CO)[C@@H](O)[C@H](O)[C@H]3O)cc2)C(=O)O1`, for which the max response was -2.8% in [1], 4.82% in [2] and 9.99% in experiment [4]. In addition, the molecule was called inactive in experiment [3], in experiment [5] and in experiment [9]. For the same molecule, in experiment [6], the outcome was “inactive [at 17.4 µM]”. Further, the Potency result in [7], in [8], in experiment [10], in experiment [11], in experiment [12] and in experiment [13] was “inactive” in each case. Moreover, the Potency result in experiment [14] was “inactive”.
Regarding `CCC(=O)N1CCc2cc(OC)c(O)cc2C1`, the max response in experiment [1] is -24.5%; in [2], -5.69%; in experiment [4] it was -5.14%; in experiment [5], 3.84%. The molecule was classed as inactive in experiment [3], in [6] and in experiment [9]. In addition, the Potency result in [7], in experiment [8], in experiment [10], in experiment [11], in [12] and in experiment [13] was “inactive” throughout. Further, the Potency entry in experiment [14] is “inactive”.
For `CC1CC2(O)OC(=O)C3=C2C(CCC3)[C@@]12C[C@@H](c1ccoc1)OC2=O` (some centres undefined), the max response is 0.272% in experiment [1], -0.207% in experiment [2] and 0.0082% in experiment [5]. The molecule was called inactive in experiment [3], in experiment [4], in experiment [6] and in experiment [9]. The Potency result in experiment [7], in experiment [8], in experiment [10], in experiment [11], in experiment [12] and in [13] was “inactive” each time. The Potency entry in [14] is “inactive”.
Turning to `CC1=C(C)C(=O)OC(C(C)C2C(O)CC3C4C5OC5C5(O)CC(OC6OC(CO)C(OC7OC(C)C(O)C(O)C7O)C(O)C6O)CC(O)C5(C)C4CCC32C)C1` (centres undefined), the max response in experiment [1] was -10%; in [2] it was -3.17%; in experiment [4], 2.34%; in experiment [5] it was 0.724%. Also, the call in experiment [3] and in experiment [9] was inactive. Further, the outcome in [6] was “inactive [at 17.4 µM]”. The Potency entry in [7], in experiment [8], in [10], in experiment [11], in experiment [12] and in experiment [13] was “inactive” each time. Further, the Potency result in experiment [14] is “inactive”.
